Most compounds without a hit are left out; they make up all but 2.6% or so of the library.
Cruzain inh Det – qHTS Assay for Promiscuous and Specific Inhibitors of Cruzain (with detergent) | hit rate 0.43% among 200,000 | Potency, µM, hits mostly inhibitors | Cruzipain (Trypanosoma cruzi), P25779 | AID 1478, 2009 | purified cruzain, Z-FR-AMC fluorescence, 0.01% Triton; also: nearly all actives have a fitted effect of over 40% in size
Target sequence (P25779 123-467 limits assumed): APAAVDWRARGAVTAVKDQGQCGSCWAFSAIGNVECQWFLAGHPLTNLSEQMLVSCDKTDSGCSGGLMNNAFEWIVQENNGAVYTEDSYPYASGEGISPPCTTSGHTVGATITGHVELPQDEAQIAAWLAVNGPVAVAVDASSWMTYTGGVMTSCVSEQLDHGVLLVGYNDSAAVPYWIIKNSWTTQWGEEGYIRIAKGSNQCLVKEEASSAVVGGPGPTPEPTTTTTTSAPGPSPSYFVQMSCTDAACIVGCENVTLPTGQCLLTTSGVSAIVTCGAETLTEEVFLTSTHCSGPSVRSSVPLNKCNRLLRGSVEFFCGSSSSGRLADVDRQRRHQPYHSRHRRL
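Read-out: AMC fluorescence (360 nm excitation, 450 nm emission), four reads over 2 min, first-to-third difference used. Conditions: cruzain 1.5 nM, Z-FR-AMC 2 uM, pH 5.5 acetate, 5 mM DTT, 0.01% Triton X-100.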
Cruzain noTriton – qHTS Assay for Promiscuous and Specific Inhibitors of Cruzain (without detergent); Cruzipain (Trypanosoma cruzi), P25779; purified cruzain, Z-FR-AMC fluorescence, no detergent; AID 1476, 2009; hit rate 2.3% among 200,000; Potency, µM, actives largely listed as inhibitors; also: nearly all actives have a fitted effect of over 40% in size
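Purified cruzain at 1.5 nM, pre-incubated 15 min with compound at room temperature in 100 mM sodium acetate pH 5.5, 5 mM DTT, 0.00005% Triton X-100. Reaction started with 2 uM Z-FR-AMC; AMC fluorescence increase over 60 s gives rate.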
Each line names hits and unclear results; the compound was inactive in the other large screens. Calls follow the shape of the dose curve; as a rule, active = well fitted curve in the direction sought with a large enough effect; inconclusive = small, poorly fitted or top-dose-only effect, or another doubt; inactive = no such curve, though single readings can be large; an effect the other way counts as inactive or inconclusive.

Cc1ccc(S(=O)(=O)c2cn(Cc3ccccc3F)c3cc4c(cc3c2=O)OCO4)cc1	none
COc1ccccc1NC(=O)c1cnc(Nc2ccccc2OC)c2ccccc12	Cruzain noTriton inconclusive
COc1ccc(CN(Cc2ccco2)c2cnc(S(C)(=O)=O)nc2C(=O)Nc2ccc(C)c(C)c2)cc1	Cruzain noTriton 20µM
Cc1ccc(C2CC(=O)Nc3cc4c(cc32)OCCO4)cc1Br (stereo not drawn)	none
CN(C)S(=O)(=O)c1cc(NC(=O)[C@H](Cc2ccccc2)N2C(=O)c3ccccc3C2=O)ccc1Cl	Cruzain noTriton 20µM
COC(=O)c1ccc(NC(=O)NCCn2nnc3cc(S(=O)(=O)N(C)C)ccc32)cc1	none
O=S(=O)(c1ccccc1)N1CCC[C@@]2(CCN(c3ccccc3)C2)C1	Cruzain noTriton 16µM
COC(=O)c1sccc1NC(=O)/C=C\c1ccc(Cl)cc1Cl	Cruzain noTriton 3.2µM
CCc1ccc(-c2nc(NC(=S)NC(=O)c3cccs3)sc2C)cc1	Cruzain noTriton 4µM
COC(=O)c1nn(-c2ccccc2)c2nnc(Cc3ccc(C)cc3)c(=O)n12	none
O=S(=O)(c1ccccc1)N1CCC2(CCCN(c3cccc(-c4ccccc4)c3)C2)CC1	Cruzain noTriton inconclusive
O=C(/C=C/c1ccc(Cl)cc1)NC(=S)Nc1ccc(N2CCOCC2)c(Cl)c1	Cruzain noTriton inconclusive
O=C(CN1c2ccccc2Sc2ccccc21)NNC(=S)Nc1ccc(Cl)cc1Cl	Cruzain noTriton 10µM
CN1C(=O)C2(SCC(=O)N2c2ccc(F)cc2)c2ccccc21 (stereo not drawn)	none
COc1ccc(-c2nc(C)sc2CC(=O)O)cc1	none
CCc1ccc(NC(=O)C2CCN(c3nn4c(=O)cc(C)nc4s3)CC2)cc1	none
N#Cc1c(N)n(CCNC(=O)c2ccc(Cl)cc2)c2nc3ccccc3nc12	none
COc1ccc(-n2c(C(C)n3nc(C)c([N+](=O)[O-])c3C)n[nH]c2=S)cc1 (stereo not drawn)	none
CC(C)C(NS(=O)(=O)c1c(Cl)cccc1Cl)C(=O)OCC(=O)c1c[nH]c2ccccc12 (stereo not drawn)	Cruzain noTriton 32µM
CC(=O)c1cc(C(=O)Nc2cc(C)cc(C)c2)c2ccccn12	Cruzain noTriton inconclusive
O=C(NCCOc1ccccc1)c1cc(C(=O)NCCOc2ccccc2)cc([N+](=O)[O-])c1	none
Cc1cc(NC(=O)c2ccc(F)cc2F)n(-c2nc3ccccc3[nH]2)n1	Cruzain noTriton 20µM
COC(=O)c1cc(-c2ccc(Br)cc2)on1	none
COc1ccc(/C=C\c2onc(C)c2S(=O)(=O)N2CCC(C(=O)Nc3ccccc3OC)CC2)cc1	Cruzain noTriton inconclusive
O=C(NC(=S)NNS(=O)(=O)c1ccccc1)c1ccccc1[N+](=O)[O-]	none
Cc1cccc(NC(=O)Cn2c(=O)n(Cc3ccc(C(=O)NCc4ccc5c(c4)OCO5)cc3)c(=O)c3ccccc32)c1	Cruzain noTriton 3.98µM
CC1=NN(c2ccccc2)C(=O)/C1=C\c1c(C)[nH]n(-c2ccccc2)c1=O	none
O=C(Nc1cc(Cl)ccc1Cl)c1cc(S(=O)(=O)NCCc2ccccc2)ccc1F	none
O=C(Cc1ccc(Cl)cc1)Nc1ccc(NC(=O)c2ccccc2)cc1	Cruzain noTriton 25µM
O=C(Cc1ccc(F)cc1)Nc1nnc2n1CCS2	none
O=C(NCCc1ccc(Cl)cc1)c1ccc(CSCc2cccc(Cl)c2)o1	none
O=C(/C=C/c1cccnc1)c1ccc(NC(=O)c2cccc(Br)c2)cc1	Cruzain noTriton 25µM
CCc1ccc(OCc2nnc(NC(=O)c3cccs3)s2)cc1	Cruzain noTriton 13µM
COc1cc(/C=N\NC(=O)c2ccc(C)nc2)ccc1OC(=O)c1ccco1	none
Cc1ccc(-c2nc3sc(CCNS(=O)(=O)c4cc(F)ccc4F)c(C)n3n2)cc1	none
Cc1ccccc1OCc1nnc(SCC(=O)Nc2ccc3c(c2)OCO3)n1C	none
CN1C(=O)C2(c3ccccc31)N(c1ccc(Br)cc1)C(=O)CS2(=O)=O (stereo not drawn)	Cruzain noTriton 10µM
N#C/C(=C\c1cccs1)C(=O)NCc1ccccc1	none
O=C(CSc1oc(-c2ccc(F)cc2)nc1S(=O)(=O)c1ccc(Cl)cc1)c1ccccc1	Cruzain noTriton 32µM
CNc1ncc(C(=O)c2ccc(Cl)c(Cl)c2)s1	none
Cc1[nH]nc(-c2ccc(OCc3cnn(-c4ccccc4)c3)cc2O)c1Oc1ccccc1F	Cruzain noTriton 20µM
COc1ccc(Cl)cc1NC(=O)c1cc2c(s1)-c1ccccc1OC2	none
Cn1c(=O)c2c(SCC(=O)NCC3CCCO3)nc(-c3cccc(F)c3)nc2n(C)c1=O (stereo not drawn)	none
COc1ccc(C(=O)Nc2ccc3c(c2)CCCN3S(=O)(=O)c2ccc(C)cc2)c(OC)c1	Cruzain noTriton inconclusive
CCCC1=Nc2cc(C(=O)NC3CCCC3)ccc2Sc2ccc(C)cc21	Cruzain noTriton inconclusive
COC(=O)c1c(-c2ccc(Cl)cc2)noc1N1CCN(c2cccc(C(F)(F)F)c2)CC1	none
CC[C@@H]1C(c2cccc(Cl)c2)=NN(c2ccccc2)[C@H]1C(=O)N1CCOC1=O	none
COc1cccc(CNC(=O)Cn2c(=O)ccc3cc(S(=O)(=O)N4CCCC4)ccc32)c1	none
CC(C)CN(CCCNC(=O)c1cc(=O)[nH]c2ccc(S(=O)(=O)N3CCCCCC3)cc12)CC(C)C	none
CN1CCN(C(=O)CSc2nc(-c3ccncc3)ccc2C#N)CC1	none
CCCCOc1ccc(S(=O)(=O)NC(=O)NCc2ccc(OCCC)cc2)cc1	Cruzain noTriton 25.1µM
Cc1ccccc1CCNCc1c(C(=O)O)c(C)n(Cc2c(F)cccc2Cl)c1C	none
O=C(c1ccccc1)c1nn(-c2ccccc2)c2nnc(Cc3ccccc3)c(=O)n12	Cruzain noTriton 25µM
N#Cc1ccc(NC(=O)Nc2ccc(Cl)cc2)cc1	Cruzain noTriton 10µM
COc1ccc(S(=O)(=O)c2c(Nc3ccc(F)cc3)sc(C(=O)c3ccc4c(c3)OCO4)c2N)cc1	Cruzain noTriton inconclusive
COc1ccc(OCC(=O)Nc2cccc(-c3nc4ccccc4s3)c2C)cc1	none
COC(=O)Cn1c(=NC(=O)c2ccc(S(=O)(=O)N3CCc4ccccc4C3)cc2)sc2cc(OC)ccc21	Cruzain noTriton 6.3µM
COc1cccc(-n2c(SCC(=O)Nc3cc(C)ccc3C)nc3c(oc4ccccc43)c2=O)c1	none
C[C@]12O[C@H]1[C@@H](O)C(Br)=C(CO)[C@H]2O	none
c1coc(-c2nc(-c3ccco3)c(-c3ccco3)nc2-c2ccco2)c1	Cruzain inh Det 7.94µM, Cruzain noTriton inconclusive
Clc1ccc(/C=C\c2nc(Cl)c(-c3ccc(Cl)cc3)c(Cl)n2)cc1	none
O=C(c1ccc(Cl)c(Cl)c1)c1cnc(Nc2ccccc2)s1	Cruzain noTriton 20µM
COc1ccc(C(=O)Nc2cccc(-c3cc4ccccc4oc3=O)c2)cc1[N+](=O)[O-]	Cruzain noTriton 10µM
c1ccc(-c2noc(-c3ccccc3-c3ccccc3)n2)cc1	none
O=C(Nc1ccc(Br)cc1)c1nn(C23CC4CC(CC(C4)C2)C3)cc1Br	Cruzain noTriton 25µM

Source: PubChem
